Laboratory results as given in PubChem BioAssay (NCI).
Compounds without any hit were thinned out: in the full panel of roughly 83,000, 20% have a hit.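 Percent growth is the endpoint: 0 to 100 indicates growth inhibition (40 means 60% inhibition), 0 means no net growth, and negative values indicate cell death.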 A number with no mark means an inactive call. Active and inactive are the calls of the source. How the source made its calls: active means growth percent below 10; inactive means the rest.

Experiments:
Test in all cases: NCI-60 one-dose screen, 48 h (100 = growth as untreated, 0 = no growth, -100 = all killed)
Details in all cases: 10 µM unless noted
SK-MEL-2 melanoma = system: SK-MEL-2 melanoma
SN12C renal = system: SN12C renal
UO-31 renal = system: UO-31 renal
TK-10 renal = system: TK-10 renal
ACHN renal = system: ACHN renal
A498 renal = system: A498 renal
CCRF-CEM leukemia = system: CCRF-CEM leukemia
MOLT-4 leukemia = system: MOLT-4 leukemia
OVCAR-8 ovarian = system: OVCAR-8 ovarian
OVCAR-5 ovarian = system: OVCAR-5 ovarian
SK-OV-3 ovarian = system: SK-OV-3 ovarian
IGROV1 ovarian = system: IGROV1 ovarian
OVCAR-3 ovarian = system: OVCAR-3 ovarian
HS 578T breast = system: HS 578T breast
NCI/ADR-RES ovarian = system: NCI/ADR-RES ovarian
RPMI-8226 leukemia = system: RPMI-8226 leukemia
SR leukemia = system: SR leukemia
OVCAR-4 ovarian = system: OVCAR-4 ovarian
CAKI-1 renal = system: CAKI-1 renal
EKVX NSCLC = system: EKVX NSCLC

| SMILES | growth (SK-MEL-2 melanoma) | growth (SN12C renal) | growth (UO-31 renal) | growth (TK-10 renal) | growth (ACHN renal) | growth (A498 renal) | growth (CCRF-CEM leukemia) | growth (MOLT-4 leukemia) | growth (OVCAR-8 ovarian) | growth (OVCAR-5 ovarian) | growth (SK-OV-3 ovarian) | growth (IGROV1 ovarian) | growth (OVCAR-3 ovarian) | growth (HS 578T breast) | growth (NCI/ADR-RES ovarian) [%] | growth (RPMI-8226 leukemia) | growth (SR leukemia) | growth (OVCAR-4 ovarian) | growth (CAKI-1 renal) | growth (EKVX NSCLC) |
| --- | --- | --- | --- | --- | --- | --- | --- | --- | --- | --- | --- | --- | --- | --- | --- | --- | --- | --- | --- | --- |
| COc1cc(Cn2c(-c3nonc3N)nc3ccccc32)ccc1C | 20.5% | 36% | 48.3% | 54% | 41.2% | 6.72% (active) | 16.2% | 21.2% | 31.6% | 34% | 29.9% | 47.6% | -34.7% (active) | 22.5% | 21.2 | – | – | – | – | – |
| COc1ccc(C(=O)/C=C/c2cc(C(=O)c3cc(OC)c(OC)c(OC)c3)ccc2OC)cc1 | 60.8% | 68.8% | 53.7% | 107% | 41% | 93.1% | 5.61% (active) | 10.5% | 43.8% | 45% | 90% | 62.2% | 60.6% | 62.5% | 26.5 | 14.6% | – | – | – | – |
| COc1cc(/C=C\c2cc(OC)c(OC)c(OC)c2)cc(N/C=C\C(=O)c2c[nH]c3ccccc23)c1OC | 46.7% | 70.8% | -93% (active) | -43.4% (active) | -100% (active) | 39.3% | -57.3% (active) | -29% (active) | 33.8% | 35.3% | 90.1% | – | -93.6% (active) | 67.5% | 73.5 | -32.8% (active) | -36.8% (active) | – | – | – |
| COc1ccc(/C=C2\CCCC3=C2NC(C)=NC3c2ccc(OC)c(OC)c2)cc1OC (stereo unspecified) | 5.93% (active) | 5.95% (active) | 34.3% | 12.2% | 9.82% (active) | 5.88% (active) | -20% (active) | -23.2% (active) | 3.09% (active) | 4.73% (active) | 6.97% (active) | 24.4% | 2.97% (active) | 59% | 11.2 | -25.8% (active) | – | 21% | – | – |
| COc1ccc(-c2nc(-c3nc4ccc(F)cc4[nH]3)cc3c2[nH]c2ccccc23)cc1 | 29.4% | 23.1% | 7.03% (active) | – | 32.1% | 26.4% | 17.6% | 22.5% | 13.6% | 77.8% | 87% | 27% | 42.3% | 42.4% | 19.7 | -5.03% (active) | 15.5% | – | 15.2% | – |
| O=C(OCCCCOC(=O)n1cnc2ccccc21)n1cnc2ccccc21 | – | 96% | 78.9% | 110% | 101% | 89.3% | 101% | 86.2% | 99.7% | 103% | 98.9% | 102% | 108% | 90.2% | – | 102% | 84.6% | 105% | 93.2% | 98.7% |
| COc1ccc(C(=O)/C=C/c2ccc(/C=C/c3cc(OC)c(OC)c(OC)c3)cc2)cc1 | 65.1% | 56.7% | 40.6% | – | 68.1% | 80% | 19.6% | 9.62% (active) | 28.4% | 117% | 102% | 6.66% (active) | 41.4% | – | – | -0.626% (active) | 9.61% (active) | 65.7% | 74.4% | – |
| COc1ccc(/C=C/C(=O)c2cc(OC)c(OC)c(OC)c2)cc1OCc1cn(Cc2ccc(F)cc2)nn1 | 90% | 29.2% | 30.8% | – | 57.9% | 78.7% | 0.459% (active) | 58.1% | 15% | 50.4% | 76.6% | 85.9% | 21.7% | – | 16.5 | 1.66% (active) | 3.34% (active) | 43.4% | 4.33% (active) | – |
| O=c1oc2cc(OS(=O)(=O)c3ccccc3)c(Cl)cc2c2c1CCCCCC2 | 106% | 87.2% | 71.5% | 111% | 88.2% | 86.1% | 81% | 77.4% | 89.2% | 90.1% | 106% | 84.3% | 91.3% | 88.6% | 67.4 | 75.2% | – | – | – | – |
| COc1ccc(NC(=O)CSc2nc3ccccc3c(=O)n2-c2ccccc2C(F)(F)F)c(OC)c1OC | 121% | 93% | 91.9% | – | 99.2% | 74.8% | 101% | 107% | 98% | 97.5% | 89.4% | – | 104% | – | 102 | 93.1% | 103% | 97.3% | 98.4% | – |
| COC(=O)c1cc(-c2cccs2)c(C#N)c(N)c1C#N | 112% | 102% | 92.7% | 116% | 107% | 104% | 92.5% | 98.1% | 98.9% | 105% | 101% | – | 108% | 102% | 106 | 99.7% | 94.5% | – | – | – |
| CN1CCN(CCCOc2ccc3nc(Nc4ccc(C(F)(F)F)c(Cl)c4)ccc3c2)CC1 | – | 25% | -8.8% (active) | 18.9% | 3.12% (active) | 63.3% | 3.91% (active) | -35.7% (active) | 31.3% | 22.4% | 55.5% | 13.7% | -11.8% (active) | 16.3% | 20.4 | -6.92% (active) | – | 41.7% | 3.08% (active) | 38.7% |
| COc1cc2nc(N3CCC[C@@H](NC4=CC(=O)c5ccccc5C4=O)C3)nc(N)c2cc1OC | – | 95.9% | 46% | -49.3% (active) | 72% | 107% | -20.9% (active) | -37.1% (active) | -41.2% (active) | 110% | 112% | -82.3% (active) | -69.5% (active) | – | 99 | -44.1% (active) | -11.3% (active) | 81.5% | 64.9% | – |
| O=C1CCCCN1CCCCC#Cc1ccccc1C#Cc1ccc([N+](=O)[O-])cc1 | – | 67.4% | 7.05% (active) | 80.6% | 34% | 59.7% | 21.4% | 18.7% | 55.4% | 60% | 71.1% | -36.7% (active) | 56.3% | 69.4% | 43.4 | 2.47% (active) | 18.1% | 60.2% | 58.4% | 74.8% |
| Cc1cc2c(C(C)C)c(O)c(O)c(C=NCCCCC(=O)O)c2c(O)c1-c1c(C)cc2c(C(C)C)c(O)c(O)c(C=NCCCCC(=O)O)c2c1O | – | 49.2% | 74.2% | 49% | 62% | 56.3% | 29.8% | 34.9% | 46.1% | 70.9% | 63.9% | 41.7% | 45.4% | 30.9% | 74.2 | – | – | – | 73.1% | 38.4% |
| COc1ccc(/C(=N/O)c2cc(F)c(F)c(OC)c2F)cc1O | – | 45.7% | 52.6% | 88.7% | 48.4% | 2.7% (active) | 15.5% | 37.4% | 17.7% | 52.1% | 17.3% | 50.6% | -2.69% (active) | 8.26% (active) | 17.4 | 22.1% | – | 58.6% | 28.1% | 45.5% |
| COc1cc(C2C=C(C)N=C3SC=C(C)N32)cc(OC)c1OC (stereo unspecified) | – | -8.33% (active) | -87.2% (active) | -22.5% (active) | -75% (active) | -27.6% (active) | -17.9% (active) | -2.68% (active) | 9.1% (active) | -45.8% (active) | -5.5% (active) | – | – | 2% (active) | 19.5 | -26.3% (active) | -6.27% (active) | 12.6% | -49.9% (active) | – |
| NC(=O)c1cccc(N2Cc3ccccc3OC3=C2C(=O)c2c(O)ccc(O)c2C3=O)c1 | – | -53.5% (active) | -86.7% (active) | -99.7% (active) | -93.7% (active) | 62.1% | -8.27% (active) | -36.2% (active) | -41.9% (active) | -68.1% (active) | 20.8% | – | -94.2% (active) | 20.9% | – | -13.4% (active) | -5.71% (active) | -93.5% (active) | -99.4% (active) | -0.27% (active) |
